Screening data from PubChem.
DT40 TDP1 no CPT: qHTS for Inhibitors of human tyrosyl-DNA phosphodiesterase 1 (TDP1): qHTS in cells in absence of CPT | DT40 Tdp1-/- hTDP1 cells, no CPT, ATP luminescence, 48 h | Potency, µM (highest dose often 46.2 µM), for the others: at the top dose activity change, negative = growth inhibition, actives largely listed as inhibitors | 420,000 compounds, 15% hits; further: potency means the concentration at half of the fitted maximal effect; nearly all actives have a fitted effect of over 55% in size
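DT40 Tdp1-/-;hTDP1 cells, no CPT (DMSO vehicle only), 400 cells/well; compounds pin-transferred; ≥48 hr, 37 °C; CellTiter-Glo 30 min RT dark, luminescence read.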
HT1080-NT tox: kills 2HG-producing HT-1080-NT fibrosarcoma cells. HT-1080-NT fibrosarcoma viability, CellTiter-Glo ATP luminescence, 48 h. Potency, µM (doses to about 46.1 µM), inactives show top-dose activity, negative = less viability, hits mostly cytotoxic. 360,000 compounds, 1.6% hits;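 further: NT is the 2HG producing partner of a matched IDH1 knockdown line; potency means the concentration at half of the fitted maximal effect; 0% = DMSO-treated cells and -100% = media-only wells without cells; nearly all actives have a fitted effect of over 55% in size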
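Fibrosarcoma NT cells, 750 per well in 5% FBS RPMI, were exposed to compound for 48 hours. Viability: CellTiter-Glo luminescence.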
HT1080 IDH1KD tx: HT-1080 IDH1 knockdown cell toxicity (counter line); HT-1080 IDH1 knockdown viability, ATP luminescence, 48 h; Potency, µM (highest dose often 46.1 µM), for inactives: at the highest dose activity, negative = toxicity, hits mostly cytotoxic; 360,000 compounds, 2% hits; AID 686971;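 further: potency means the concentration at half of the fitted maximal effect; 0% = DMSO wells and -100% = cell-free medium wells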
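% activity derives from luminescence (CellTiter-Glo), normalised to DMSO and no-cell wells. HT-1080-IDH1KD cells, 750/well, had 48 h compound exposure at 37 °C.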
DT40 TDP1 CPT: DT40-hTDP1 cell growth loss with CPT; AID 686979; chicken DT40 Tdp1-/-;hTDP1 cells + 20 nM CPT, ATP luminescence, 48 h; Potency, µM (titrated, usually from 46.2 µM), inactives show at the highest dose activity change, negative = growth inhibition, actives largely listed as inhibitors; 420,000 compounds, 12% hits; further: potency means the concentration at half of the fitted maximal effect; nearly all actives have a fitted effect of over 55% in size
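Chicken DT40 Tdp1-/- cells stably complemented with human TDP1 were seeded at 400 cells/well in medium containing 20 nM camptothecin, exposed to pin-transferred compounds, and grown at 37 °C for at least 48 hr. Viability was read as ATP luminescence.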
IL-1B inflam inh: inflammasome signaling inhibition, IL-1 beta readout. THP-1 LPS/ATP IL-1B secretion, AlphaLISA, 16 h; active compounds read low. activity change, % at 57.5 µM. 360,000 compounds, 4.7% hits; in the data active means activity change below about -50%; inconclusive means mostly about -30% to -49%
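Secreted IL-1B measured by AlphaLISA bead assay after 16 h compound exposure of THP-1 cells; compounds (final up to 57.5 uM) added 1 h before LPS (250 ng/mL) and ATP (1.25 mM) stimulation; lower signal means less secretion.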
* hit, by the source's call; i = inactive; ? = inconclusive; nt = no result given. The list is not random: actives were taken first. Their share in the collection is about 19%. Unless noted, the call rests on the fitted dose curve; in most records, active means well fitted curve in the direction sought with a large enough effect; inconclusive means small, poorly fitted or top-dose-only effect, or another doubt; inactive means no such curve, though single readings can be large; an effect the other way counts as inactive or inconclusive. Unless noted, on the % scale 0 is the no-effect control and ±100 the full control effect.

SMILES | DT40 TDP1 no CPT | HT1080-NT tox | HT1080 IDH1KD tx | DT40 TDP1 CPT | IL-1B inflam inh
CCN(CC)c1ncnc2c1ncn2[C@H]1CN(Cc2ccc(-c3ccccc3)cc2)C[C@@H](CO)O1 | 16.4µM* | ? | ? | ? | -53.7*
COc1ccc(Nc2nc(S(=O)(=O)c3ccc(C)cc3)c(Cl)s2)cc1 | ? | 23.1µM* | 23.1µM* | ? | -90.8*
CCCCC[C@H](C)N1C[C@H](COCc2ccccc2)Oc2cc(N3CC[C@H](N(C)C)C3)ccc2S1(=O)=O | 16.4µM* | ? | 20.6µM* | ? | ?
CCn1nc(C)c(CN2CCCC(CO)(Cc3cccc(Cl)c3)C2)c1C (stereo not given) | 16.4µM* | -1.9% | 0.3% | ? | -1.9
CCCCC[C@@H](C)N1C[C@H](COCc2ccccc2)Oc2cc(N3CC[C@@H](N(C)C)C3)ccc2S1(=O)=O | 20.6µM* | 11.6µM* | 10.3µM* | 23.1µM* | -91.9*
c1ccc2c(N3CCNCC3)nc(-c3ccc4c(c3)OCO4)nc2c1 | 20.6µM* | nt | nt | ? | nt
Clc1cccc(CNc2ccn3nc(-c4cccc(Cl)c4)cc3n2)c1 | ? | ? | ? | ? | -51.5*
CC(=O)Nc1ccc(S(=O)(=O)N2CCN(C(=O)c3ncoc3-c3ccc(F)cc3)CC2)cc1 | -25.5% | 0.9% | 0.0% | -2.5% | -7.7
COc1ccc(Br)c(C=O)c1OS(=O)(=O)c1ccc(C)cc1 | ? | -3.0% | ? | ? | 19.2
CC(C)(C)OC(=O)N1CCC[C@H]1C(=O)O | -3.5% | 14.7% | 7.8% | 0.6% | 9.3
O=C(O)/C=C\c1cccc(-n2nnnc2SCc2ccccc2F)c1 | 23.9% | -17.6% | -15.6% | 2.2% | 21.3
O=C(NC1CCC(O)CC1)c1ccc(-c2ccc(Cl)cc2)o1 (stereo not given) | ? | -2.4% | 0.4% | ? | -62.4*
CCN(CC)C(=O)Cc1cn(C)c2ccccc12 | 25.9% | 1.3% | 5.2% | -0.2% | 27.7
CCC(C)NC(=O)c1ccc(CSCc2ccccc2Cl)o1 (stereo not given) | ? | -2.8% | -6.5% | ? | -19.0
CC(=O)N[C@@H]1C(O[C@H]2O[C@H](C(=O)O)C(O)[C@H](O)[C@H]2O)[C@H](O)[C@@H](CO)O[C@H]1O[C@@H]1C(C(=O)O)O[C@@H](O[C@H]2[C@H](O)[C@@H](CO)OC(O)[C@@H]2NC(C)=O)[C@H](O)[C@H]1O (stereo not given in full) | 21.1µM* | nt | nt | -1.6% | nt
CN(C)S(=O)(=O)c1cccc(NC(=O)CSc2cccc3cccnc23)c1 | 3.26µM* | 18.4µM* | ? | 3.66µM* | -104.5*
O=C(CSc1nnc(NC(=O)C2CC(=O)N(c3ccc(F)cc3)C2)s1)NC1CCCC1 (stereo not given) | 4.0% | 8.6% | 24.2% | 9.0% | i
CCN(Cc1ccccc1)Cc1c(O)ccc2c(=O)c(-c3ccccc3Cl)c(C(F)(F)F)oc12 | ? | nt | nt | 18.4µM* | nt
O=[N+]([O-])c1cnc(Nc2ccccc2)nc1Nc1ccccc1 | -1.3% | -7.1% | 0.1% | 22.3% | -0.4
OCCNc1nc(SCc2ccccc2)nc2sc3c(c12)CCC3 | 14.6µM* | -14.3% | -28.4% | ? | -13.9
O=C(CSc1ccc([N+](=O)[O-])cn1)Nc1cc(C(F)(F)F)ccc1N1CCOCC1 | ? | -5.0% | -8.8% | ? | -9.9
Cc1nc2ccccc2c2oc(C(=O)NCCN3CCN(C)CC3)cc12 | -8.1% | 2.0% | -9.0% | ? | -1.6
O=C(NCc1ccccc1)c1ccc(C(=O)NCc2ccccc2)cc1 | 2.6% | 7.6% | 5.4% | -4.0% | 0.0
CN(C)c1ccc(-c2ccnc3c2CC(C)(C(=O)NCCC(F)(F)F)O3)cc1 (stereo not given) | 5.8µM* | -22.9% | -13.4% | 7.31µM* | -16.6
Cc1c(NC(=O)C(C)OC(=O)[C@@H](NC(=O)c2ccccc2)C(C)C)c(=O)n(-c2ccccc2)n1C (stereo not given in full) | -9.7% | -1.4% | -0.3% | -0.3% | 18.3
